Measurements: the supplement of paper PMC13380429

System: Vero E6 infected with SARS-CoV-2
Experiment: inhibition of SARS-CoV-2 cytopathic effect; higher = more antiviral protection, active = above 15
Settings: 48 h

Measured: inhibition of SARS-CoV-2 cytopathic effect

COc1cc(OC)c(NC(=O)Nc2cc(C)on2)cc1Cl
inactive: 1 nM 2.33% | 8.33 nM 0.81% | 100 nM 1.57% | 833.33 nM 4.04% | 10000 nM 2.62%

CN(C)CC/C=C1/c2ccccc2Sc2ccc(Cl)cc21 [chlorprothixene]
inactive: 1 nM 5.54% | 8.33 nM 3.98% | 100 nM -4.95% | 833.33 nM -3.59% | 10000 nM -1.82%

O=C(O)c1ccc2cc(-c3ccc(O)c(C45CC6CC(CC(C6)C4)C5)c3)ccc2c1
inactive: 1 nM 1.24% | 8.33 nM 1.61% | 100 nM -0.4% | 833.33 nM -2.65% | 10000 nM -7.34%

CCCCCCCC/C=C/C(=O)O [trans-2-undecenoic-acid]
inactive: 1 nM 0.16% | 8.33 nM -0.12% | 100 nM 1.42% | 833.33 nM 1.97% | 10000 nM 1.5%

c1cc(CN2CCCNCCNCCCNCC2)ccc1CN1CCCNCCNCCCNCC1 [plerixafor]
inactive: 1 nM -2.23% | 8.33 nM -1.5% | 100 nM 0.88% | 833.33 nM 0.29% | 10000 nM 1.12%

COc1cc(-c2ccc(=O)[nH]n2)ccc1OC(F)F [zardaverine]
inactive: 1 nM 0.13% | 8.33 nM 1.54% | 100 nM 0.67% | 833.33 nM 0.7% | 10000 nM 2.13%

CCC(=N\O)/C(C)=C/c1ccc(F)cc1
inactive: 1 nM -0.84% | 8.33 nM -0.21% | 100 nM 0.55% | 833.33 nM -0.42% | 10000 nM -0.21%

COc1ccc(N2CCOCC2)c2sc(NC(=O)N3CCC(C)(O)CC3)nc12 [tozadenant]
inactive: 1 nM 1.95% | 8.33 nM 8.03% | 100 nM -0.04% | 833.33 nM -0.08% | 10000 nM -2.66%

NC(=O)[C@@H]1CC[C@@H]2CN1C(=O)N2OS(=O)(=O)O [avibactam]
inactive: 1 nM -1.08% | 8.33 nM 0.92% | 100 nM -0.14% | 833.33 nM 0.95% | 10000 nM 1.7%

CC[C@@H](C)c1ccc(NC(=O)Cn2cnc3c2c(=O)n(C)c(=O)n3C)cc1 (racemic)
inactive: 1 nM -0.15% | 8.33 nM 0.22% | 100 nM -1.39% | 833.33 nM -1.04% | 10000 nM 3.52%

CC(=O)NC[C@H]1CN(c2ccc(N3CCOCC3)c(F)c2)C(=O)O1 [linezolid]
inactive: 1 nM -5.81% | 8.33 nM 4.06% | 100 nM 2.87% | 833.33 nM -0.71% | 10000 nM 3.13%

COC(=O)N[C@H](C(=O)N1CC2(CC2)C[C@H]1c1nc(-c2ccc3c(c2)C(F)(F)c2cc(-c4ccc5[nH]c([C@@H]6[C@H]7CC[C@H](C7)N6C(=O)[C@@H](NC(=O)OC)C(C)C)nc5c4)ccc2-3)c[nH]1)C(C)C [ledipasvir]
inactive: 1 nM -1% | 8.33 nM 1.14% | 100 nM -1.6% | 833.33 nM -5.39% | 10000 nM -5.41%

Cc1[nH]c(=O)c(C#N)cc1-c1ccncc1 [milrinone]
inactive: 1 nM 1.1% | 8.33 nM -2.54% | 100 nM -1.13% | 833.33 nM -1.41% | 10000 nM 0.27%

O=[N+]([O-])c1c(Nc2cc(F)cc(Cl)c2)ccc2nonc12
inactive: 1 nM 1.7% | 8.33 nM 2.32% | 100 nM 1.45% | 833.33 nM -0.1% | 10000 nM 2.66%

COc1ccc(Nc2ccn(-c3ccccc3)n2)cc1
inactive: 1 nM 2.12% | 8.33 nM 1.12% | 100 nM 3.85% | 833.33 nM 3.51% | 10000 nM 4.1%

O=C(OCC(O)CO)c1ccccc1Nc1ccnc2c(C(F)(F)F)cccc12 (stereo not given) [floctafenine]
inactive: 1 nM 0.71% | 8.33 nM 6.76% | 100 nM 1.82% | 833.33 nM 3.08% | 10000 nM 3.04%

Cc1c(N)cccc1Cn1ccc(OCCc2cccs2)cc1=O
inactive: 1 nM -0.22% | 8.33 nM 0.73% | 100 nM 1.31% | 833.33 nM 0.66% | 10000 nM -2.07%

CC(C)(C)c1ccc(C(O)CCCN2CCC(C(O)(c3ccccc3)c3ccccc3)CC2)cc1 (stereo not given) [terfenadine]
inactive: 1 nM 1.94% | 8.33 nM -2.95% | 100 nM -0.52% | 833.33 nM -3.56% | 10000 nM -21.1%

CC(C)[C@H](C(=O)Nc1ccc(C(=O)NO)cc1)c1ccccc1
inactive: 1 nM 3.84% | 8.33 nM 0.31% | 100 nM -0.75% | 833.33 nM 1.02% | 10000 nM 0.89%

CC/C(=C(/CC)c1ccc(OP(=O)(O)O)cc1)c1ccc(OP(=O)(O)O)cc1 [fosfestrol]
inactive: 1 nM -0.34% | 8.33 nM 2.21% | 100 nM -0.95% | 833.33 nM 0.3% | 10000 nM -0.17%

Cc1cccc(C)c1NC(=O)c1ccccc1C(=O)O [ftaxilide]
inactive: 1 nM -0.49% | 8.33 nM 0.92% | 100 nM -1.2% | 833.33 nM 0.63% | 10000 nM 1.39%

O=C(NCCCCCCNC(=O)ON=C1CCCCC1)ON=C1CCCCC1
inactive: 1 nM 2.1% | 8.33 nM 0.56% | 100 nM 1.93% | 833.33 nM 2.74% | 10000 nM 2.7%

C[C@@H](NCc1cc(Br)cc2nc(O)c(O)nc12)P(=O)(O)O
inactive: 1 nM -0.47% | 8.33 nM 3.65% | 100 nM -0.39% | 833.33 nM -1.72% | 10000 nM -3.97%

NCC1CC(=O)N(Cc2ccccc2)C1 (stereo not given) [nebracetam]
inactive: 1 nM 2.53% | 8.33 nM 1.25% | 100 nM 1.38% | 833.33 nM 1.16% | 10000 nM 0.26%

CSc1ccc2c(c1)N(CCC1CCCCN1C)c1ccccc1S2 (stereo not given) [thioridazine]
inactive: 1 nM 1.41% | 8.33 nM 3.38% | 100 nM -2.55% | 833.33 nM 1.05%
active: 10000 nM 41.9%

NCCNC(=O)c1ccc(Cl)cn1 [lazabemide]
inactive: 1 nM 1.32% | 8.33 nM -0.18% | 100 nM -0.23% | 833.33 nM -0.24% | 10000 nM 3.29%

O[C@@H](Cc1ccncc1)C(Cl)(Cl)Cl
inactive: 1 nM 0.9% | 8.33 nM 1.38% | 100 nM 3.16% | 833.33 nM 0.72% | 10000 nM 0.84%

Cc1cc(Nc2ccc(NC(=O)c3ccc(Nc4ccnc5ccccc45)cc3)cc2)nc(N)n1
inactive: 1 nM -1.09% | 8.33 nM 0.62% | 100 nM 2.48% | 833.33 nM 3.69%
active: 10000 nM 20.3%

Cc1cccc(Nc2cc(Cl)nc(SCC(=O)O)n2)c1C [pirinixic-acid]
inactive: 1 nM -0.9% | 8.33 nM -0.95% | 100 nM -1.99% | 833.33 nM -0.44% | 10000 nM 2.81%

CC(=O)OC/C=C(C)/C=C/C=C(C)/C=C/C1=C(C)CCCC1(C)C [retinyl-acetate]
inactive: 1 nM -1.78% | 8.33 nM 0.37% | 100 nM -0.15% | 833.33 nM 1.34% | 10000 nM 0.15%

CC(C)(C(=O)NCC(F)(F)C(F)(F)F)C(=O)N[C@@H]1C(=O)Nc2ccccc2-c2ccccc21
inactive: 1 nM -4.06% | 8.33 nM -4.36% | 100 nM -4.95% | 833.33 nM -5.35% | 10000 nM -3.87%

CC1=C(C(=O)O)N2C(=O)[C@@H](NC(=O)[C@H](N)C3=CCC=CC3)[C@H]2SC1 [cephradine]
inactive: 1 nM 0.46% | 8.33 nM -1.94% | 100 nM -0.29% | 833.33 nM 0.485% | 10000 nM -2.73%

O=S1(=O)N[C@H]2CCCN2c2ccccc21
inactive: 1 nM -9.82% | 8.33 nM -6.86% | 100 nM -6.43% | 833.33 nM -8.3% | 10000 nM -12.2%

CN1C[C@H](C(=O)N[C@]2(C)O[C@@]3(O)[C@@H]4CCCN4C(=O)[C@H](Cc4ccccc4)N3C2=O)C[C@@H]2c3cccc4[nH]cc(c34)C[C@H]21 [dihydroergotamine]
inactive: 1 nM 0.49% | 8.33 nM 0.5% | 100 nM 2.21% | 833.33 nM -0.8% | 10000 nM 2.88%

CC(=O)O[C@H]1CC[C@@]2(C)C(=CC[C@@H]3[C@@H]2CC[C@]2(C)C(c4cccnc4)=CC[C@@H]32)C1 [abiraterone-acetate]
inactive: 1 nM -0.73% | 8.33 nM 0.99% | 100 nM -0.37% | 833.33 nM -1.43% | 10000 nM -0.75%

Fc1ccc(-n2cc(CCCCN3CCC4(CC3)OCc3ccccc34)c3ccccc32)cc1 [siramesine]
inactive: 1 nM 0.05% | 8.33 nM 1.88% | 100 nM 1.49% | 833.33 nM 4.24%
active: 10000 nM 28.7%

CCn1c2ccccc2c2cc(Nc3ccnc(NCCCN4CCOCC4)n3)ccc21
active: 10000 nM 69.3%
inactive: 1 nM -2.13% | 8.33 nM -1.13% | 100 nM 0.05% | 833.33 nM -0.2%

COc1ccc(CNC(=O)Nc2ncc([N+](=O)[O-])s2)cc1
inactive: 1 nM -1.91% | 8.33 nM 2.48% | 100 nM -0.26% | 833.33 nM -1.47% | 10000 nM 2.28%

COc1ccn2ncc(-c3nc4[nH]nc(NC(=O)c5ccc(F)cc5)c4cc3F)c2c1
inactive: 1 nM 1.72% | 8.33 nM -0.95% | 100 nM 0.38% | 833.33 nM -3.07% | 10000 nM -6.79%

Cc1ccc(C(=O)Nc2ccc(CN3CCN(C)CC3)c(C(F)(F)F)c2)cc1C#Cc1cnc2[nH]ncc2c1
inactive: 1 nM 1.62% | 8.33 nM 6.08% | 100 nM 4.44% | 833.33 nM -8.47% | 10000 nM -20.9%
